# Measured values published in PubChem BioAssay.
# Several values for one entry are separate records, joined by “and”; a condition that tells them apart may be missing. Identical values can stand only once. Activity calls are given as the source filed them.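 Rule for the calls, unless noted: active = inhibition at or above 50% relative to wild type and mutant plate controls; inactive = inhibition below 50%.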
# Assays:
# [1] = inhibitors of TNFa-induced NFkB p65 translocation, primary screen, imaging, HUVEC, MLSMR starter and 10KST1 sets (AID 438;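 active = inhibition above 20% together with a positive visual image hit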;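 note: compound added about 3h40 before a 20 min TNFalpha stimulation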;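 for inhibition: signal is the nuclear over cytoplasmic p65 intensity ratio per well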); details: HUVEC TNFa-induced p65 nuclear translocation; cell count: measured here: nuclei count (cytotoxicity indicator), at 2.08 µM; inhibition: at 2 µM, stronger effect = higher value, 0% TNFa-plus-vehicle, 100% no-TNFa wells
# [2] = reduction of polyQ htt aggregates in cells – imaging, exon1htt(103Q)mCFP cells, high-content imaging, primary screen (AID 483;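 active = visual image review flags a hit and inhibition of aggregation exceeds 20%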;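 note: compound exposure lasted 3 days before fixation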;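 for nuclei count: percent of the per-plate median nuclei count of sample wells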); details: exon1htt(103Q)mCFP cell line, aggregate imaging, at 2 µM; inhibition of aggregation: stronger effect = higher value; nuclei count: measured here: cell count, toxicity
# [3] = endothelial E-selectin expression blockers – imaging, HUVEC, immunofluorescence, MLSMR starter and 10KST1 sets, primary screen (AID 487;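 active = visually confirmed hit in the image check and inhibition above 20%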;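 for inhibition: signal is fraction of cell area covered by stained E-selectin grains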;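 for nuclei count: 100% = median nuclei count of all wells on the same plate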); details: HUVEC TNFalpha-induced E-selectin immunofluorescence imaging, at 2 µM; inhibition: stronger effect = higher value; nuclei count: measured here: cell number, toxicity
# [4] = Primary imaging screen for DUSP6 inhibitors that restore phospho-Erk in transfected HeLa cells, chemical complementation (AID 609;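 active = compounds giving at least 50% inhibition in the cell-based MKP-3 phosphatase rescue imaging test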;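 for inhibition: phospho-Erk level distribution per well compared with pooled transfected vehicle control wells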); details: HeLa MKP-3 transfected, phospho-Erk imaging KS statistic, at 10 µM, cells stimulated with TPA for 15 min
# [5] = molecular target: Dual specificity protein phosphatase 6 (Homo sapiens) (UniProt Q16828); experiment: as above; details: HeLa MKP-3 transfected, phospho-Erk imaging KS statistic; at 10 µM; stronger effect = higher value; cells stimulated with TPA for 15 min
# Sequence of Dual specificity protein phosphatase 6 (Homo sapiens) (Q16828 whole entry, looked up): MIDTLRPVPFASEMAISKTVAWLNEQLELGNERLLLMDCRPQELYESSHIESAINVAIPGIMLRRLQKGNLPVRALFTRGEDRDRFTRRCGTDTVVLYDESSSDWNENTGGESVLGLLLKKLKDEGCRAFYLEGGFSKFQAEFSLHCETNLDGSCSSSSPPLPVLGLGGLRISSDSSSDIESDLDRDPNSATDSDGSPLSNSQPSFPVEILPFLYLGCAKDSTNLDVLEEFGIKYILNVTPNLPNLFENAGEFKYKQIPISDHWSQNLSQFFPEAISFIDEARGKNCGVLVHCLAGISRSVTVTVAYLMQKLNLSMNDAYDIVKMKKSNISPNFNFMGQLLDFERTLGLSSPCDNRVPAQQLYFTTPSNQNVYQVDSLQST
# [6] = molecular target: Voltage-gated potassium channel subunit beta-2 (Rattus norvegicus) (UniProt P62483); experiment: inhibitors of rat Kvbeta2 reductase activity – biochemical, NADPH fluorescence, primary screen (AID 622;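 active = fluorescence slope higher than the sample average by over 3 SD, cut at about -0.22 in these data, passing the limit was not always enough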;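 note: slope of raw intensity against log time taken from 70 to 1610 s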); details: recombinant KvBeta, 4-cyanobenzaldehyde reduction, at 10 µM, stronger effect = higher value
# Sequence of Voltage-gated potassium channel subunit beta-2 (Rattus norvegicus) (P62483 whole entry, looked up): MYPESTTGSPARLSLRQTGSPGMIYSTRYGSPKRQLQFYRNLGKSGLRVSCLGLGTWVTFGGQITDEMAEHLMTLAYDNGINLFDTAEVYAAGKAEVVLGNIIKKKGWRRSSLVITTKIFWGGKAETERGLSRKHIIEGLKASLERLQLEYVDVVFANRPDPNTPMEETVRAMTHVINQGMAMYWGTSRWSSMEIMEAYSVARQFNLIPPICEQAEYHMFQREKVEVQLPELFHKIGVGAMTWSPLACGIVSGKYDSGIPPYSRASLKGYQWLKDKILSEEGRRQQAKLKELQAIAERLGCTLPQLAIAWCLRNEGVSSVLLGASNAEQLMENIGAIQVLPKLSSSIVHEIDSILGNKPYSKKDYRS
# [7] = molecular target: Voltage-gated potassium channel subunit beta-2 (Rattus norvegicus) (UniProt P62483); experiment: enhancers of rat Kvbeta2 NADPH turnover – biochemical, NADPH fluorescence, primary screen (AID 623;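 active = NADPH fluorescence slope more negative than the mean of all samples by about 3 SD, 99.7% confidence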;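 note: fluorescence intensity change per second fitted from 20 to 320 s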); details: Recombinant KvBeta, NADPH fluorescence decrease slope, 10 min; at 10 µM; stronger effect = lower value
# [8] = molecular target: Alpha-2C adrenergic receptor (Homo sapiens) (UniProt P18825); experiment: compounds altering alpha2C-coupled GIRK flux – cell-based, HEK293 alpha2C/GIRK1/2, thallium flux, primary screen (AID 624;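 active = fluorescence slope after compound addition differing from the mean of all screened samples at 99.7% confidence, in either direction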;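 note: slope of fluorescence ratio to pre-addition baseline per second over 15 to 24 s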); details: thallium flux BTC fluorescence, at 10 µM, actives lie on both sides
# Sequence of Alpha-2C adrenergic receptor (Homo sapiens) (P18825 whole entry, looked up): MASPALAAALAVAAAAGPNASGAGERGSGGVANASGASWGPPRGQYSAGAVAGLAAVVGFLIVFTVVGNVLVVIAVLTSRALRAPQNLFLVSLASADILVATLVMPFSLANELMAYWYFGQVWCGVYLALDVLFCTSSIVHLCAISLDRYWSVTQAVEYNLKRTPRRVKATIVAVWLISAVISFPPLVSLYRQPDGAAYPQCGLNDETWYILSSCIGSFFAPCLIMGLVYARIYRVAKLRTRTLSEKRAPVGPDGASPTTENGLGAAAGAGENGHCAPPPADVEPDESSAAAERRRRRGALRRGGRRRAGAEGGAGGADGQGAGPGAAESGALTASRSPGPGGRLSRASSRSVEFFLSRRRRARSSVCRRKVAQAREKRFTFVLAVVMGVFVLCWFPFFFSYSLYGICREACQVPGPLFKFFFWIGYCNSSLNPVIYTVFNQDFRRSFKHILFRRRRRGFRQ
# [9] = molecular target: Muscarinic acetylcholine receptor M4 (Homo sapiens) (UniProt P08173); experiment: M4-linked GIRK flux change, two-sided – cell-based, HEK293 M4/GIRK, thallium flux, BTC-AM, M4 allosteric agonist project, primary screen (AID 625;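 active = fluorescence slope after compound addition differing from the mean of all tested samples at 99.7% confidence, mostly higher but some lower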;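 note: thallium influx through GIRK channels coupled to M4 in HEK293 cells with BTC-AM dye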); details: at 10 µM, actives lie on both sides
# Sequence of Muscarinic acetylcholine receptor M4 (Homo sapiens) (P08173 whole entry, looked up): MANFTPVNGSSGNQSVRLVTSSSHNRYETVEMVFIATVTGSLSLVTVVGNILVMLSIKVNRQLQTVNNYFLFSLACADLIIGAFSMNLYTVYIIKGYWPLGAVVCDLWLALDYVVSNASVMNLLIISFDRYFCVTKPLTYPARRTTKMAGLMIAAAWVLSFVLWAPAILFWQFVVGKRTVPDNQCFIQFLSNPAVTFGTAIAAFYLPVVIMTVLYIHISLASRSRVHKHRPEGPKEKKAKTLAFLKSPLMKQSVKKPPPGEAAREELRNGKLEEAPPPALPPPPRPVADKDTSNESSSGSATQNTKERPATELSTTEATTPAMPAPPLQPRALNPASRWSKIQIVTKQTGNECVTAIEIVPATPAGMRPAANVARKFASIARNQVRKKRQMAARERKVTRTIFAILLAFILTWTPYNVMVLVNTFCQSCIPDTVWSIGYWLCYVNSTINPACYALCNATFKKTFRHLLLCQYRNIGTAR
# [10] = inhibitors of larval lipid processing in zebrafish, primary screen, whole organism, PED6 fluorescence, gall bladder and intestine (AID 686;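 active = a full or partial loss of lipid-probe fluorescence in the fish gall bladder, intestine or both, judged by eye; inactive = no fluorescence loss, or compound toxic to the fish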;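 note: larvae 5 to 7 days old with five fish per well; signal comes from phospholipase A2 cleavage of quenched PED6 carried via bile; overnight exposure to compound and PED6 before scoring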); details: Zebrafish larvae PED6 lipid processing, fluorescence scoring; screened at 20 µM (by protocol)
# [11] = loss of swimming-algae plug formation – whole organism, Chlamydomonas reinhardtii, WT vs cilia-less mutant, absorbance, 96-well, primary screen (AID 463189); details: Chlamydomonas reinhardtii gravitaxis, OD600 absorbance, 2 days; at 10 µM; stronger effect = higher value;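 note: 0% = wild type cc124 cells in DMSO and 100% = ciliumless bld1 mutant cells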
# [12] = blockers of RIG-like receptor reporter activation – cell-based, Sendai virus stimulus, luciferase, 10K MLSCN set, TLR/RLR signaling modifier project, primary screen (AID 602276;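 active = inhibition at or above 50% at 10 µM; inactive = inhibition below 50%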;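 note: firefly luciferase from ISG56 promoter only with Renilla not read in this screen; 0% = Sendai virus plus DMSO and 100% = medium plus DMSO without virus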); details: HEK293 RL24 IRF3 luciferase reporter, at 10 µM, stronger effect = higher value
# [13] = TLR3 IRF3 reporter activation blockers – cell-based, poly I:C stimulus, luciferase, 10K MLSCN set, primary screen (AID 602277;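 active = inhibition of the reporter signal at or above 50%; inactive = inhibition below 50%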); details: HEK293-TLR3 RL24 IRF3 luciferase reporter, at 10 µM, stronger effect = higher value
# [14] = measured here: cell density z-score
# [15] = measured here: nuclear c-Myc green intensity z-score
# [16] = measured here: nuclear pErk red intensity z-score, stronger effect = higher value
Structure (SMILES),cell count [1],inhibition [1],inhibition of aggregation [2],nuclei count [2] [%],inhibition [3],nuclei count [3] [%],"z-score [4, 14]","z-score [4, 15]","z-score [4, 16]",inhibition [5],fluorescence slope [6],NADPH fluorescence slope [7],slope [8],fluorescence slope [9],outcome [10],inhibition [11],inhibition [12],inhibition [13]
CC(=N\O)/C(CN(C)C)=N/O,593,-2.4% (inactive),-2.9% (inactive),86.5,-11.6% (inactive),131,0.774,-0.0101,-0.876,-0.233% (inactive),-0.49 (inactive),-6.9e-05 (inactive),0.0061 (inactive),0.00548 (inactive),inactive,-6.2% (inactive),-13.1% (inactive),1.97% (inactive)
CC(C)c1nc(NCC2CCCO2)c(C#N)c2c1COC(C)(C)C2 (centres undefined),354,-4.5% (inactive),6.9% (inactive),86.9,-236% (inactive),132,-0.206,-0.66,-0.111,-8.59% (inactive),-0.461 (inactive),-9.6e-05 (inactive),0.00432 (inactive),0.00335 (inactive),inactive,-3.7% (inactive),20.5% (inactive),25.1% (inactive)
CC(C)CNC(=O)c1c(N)n(/N=C/c2ccccn2)c2nc3ccccc3nc12,533,-2.3% (inactive),-1.4% (inactive),105,-33.4% (inactive),129,1.46,-0.805,-0.75,4.37% (inactive),-0.43 (inactive),-3.5e-05 (inactive),0.00506 (inactive),0.0059 (inactive),inactive,31.2% (inactive),-0.468% (inactive),-13.1% (inactive)
Cc1ccc(SCc2[nH]nc3c2C(c2ccc(C)o2)C(C#N)=C(N)O3)cc1 (centres undefined),571,-2.5% (inactive),15.4% (inactive),62.4,-2.7% (inactive),91.7,-2.32,1.82,1.99,24% (inactive),-0.515 (inactive),-5.6e-05 (inactive),0.0059 (inactive),0.00561 (inactive),inactive,25.7% (inactive),-13.7% (inactive),-11.1% (inactive)
CCN(CC)CCCN1C(=O)C(=O)/C(=C(/O)c2ccc(C)cc2)C1c1ccccn1 (centres undefined),546,-2.6% (inactive),21% (inactive),134,-85.1% (inactive),144,0.34,-0.315,-0.132,-2.29% (inactive),-0.45 (inactive),-3.6e-05 (inactive),0.0052 (inactive),0.00497 (inactive),inactive,-0.742% (inactive),-25.3% (inactive),-18.7% (inactive)
CCCN(CCC)C(=O)CC(c1ccc(F)cc1)c1ccco1 (centres undefined),558,-1.8% (inactive),24.6% (inactive),92.6,-37.9% (inactive),108,0.533,-0.963,-0.846,11.9% (inactive),-0.467 (inactive),-2.2e-05 (inactive),0.0041 (inactive),0.00507 (inactive),inactive,27.9% (inactive),19.1% (inactive),23% (inactive)
CNC(=O)CC(C(=O)O)c1ccc(OC(C)C)cc1 (centres undefined),649,-0.5% (inactive),26.1% (inactive),89.4,21.1% (inactive),125,-0.892,0.826,1.07,-2.09% (inactive),-0.454 (inactive),-4e-05 (inactive),0.00593 (inactive),0.00492 (inactive),inactive,2.81% (inactive),12.9% (inactive),19.4% (inactive)
CCCCc1nc(NCCN2CCOCC2)c(C#N)c2c1COC(C)(C)C2,472,-7.6% (inactive),-37.3% (inactive),122,-75.1% (inactive),116,-1.08,2.36,-1.06,3.42% (inactive),-0.542 (inactive),8.4e-06 (inactive),0.00518 (inactive),0.00481 (inactive),inactive,98.1% (active),15.9% (inactive),10.1% (inactive)
COc1ccc(OC)c(C2/C(=C(\O)c3ccc4c(c3)OCCO4)C(=O)C(=O)N2CCCN(C)C)c1 (centres undefined),490,-0.9% (inactive),-12.7% (inactive),115,-76.5% (inactive),130,0.935,0.819,-1.07,18.2% (inactive),-0.459 (inactive),-0.000132 (inactive),0.0076 (inactive),0.00426 (inactive),inactive,40.2% (inactive),11% (inactive),23.3% (inactive)
CCS(=O)(=O)CCn1c([N+](=O)[O-])cnc1C,637,5.5% (inactive),9.6% (inactive),97.3,-68.3% (inactive),110,0.704,2.39,0.14,27.9% (inactive),-0.507 (inactive),-8.1e-05 (inactive),0.00495 (inactive),0.00503 (inactive),inactive,19% (inactive),-12.7% (inactive),-11.5% (inactive)
Cc1cc(C)n(Cc2cc(C)c(Cn3nc(C)cc3C)cc2C)n1,622,0.2% (inactive),15.4% (inactive),102,-44.5% (inactive),137,0.927,1.3,1.6,1.63% (inactive),-0.434 (inactive),-0.000128 (inactive),0.00432 (inactive),0.00602 (inactive),inactive,-0.144% (inactive),8.11% (inactive),0.814% (inactive)
CN1CCN2c3ccccc3Cc3ccccc3C2C1 (centres undefined),620,1.5% (inactive),11.1% (inactive),113,-52% (inactive),117,-0.186,-0.363,-0.896,19.2% (inactive),-0.574 (inactive),-3.8e-05 (inactive),0.0196 (active),0.0128 (active),inactive,15.2% (inactive) and 10.4% (inactive),12.6% (inactive),45.7% (inactive)
CCN(CC)CCOC(=O)C1(c2ccc(OC)c(OC)c2)CCCC1,540,-5.7% (inactive),-1% (inactive),96.9,-29.5% (inactive),96.9,-0.552,-0.514,-0.16,-13.3% (inactive),-0.513 (inactive),-1.5e-05 (inactive),0.00483 (inactive),0.00575 (inactive),inactive,0.789% (inactive),13.2% (inactive),21% (inactive)
Cc1c(NC(=O)c2coc(=O)c(Br)c2)c(=O)n(-c2ccccc2)n1C,620,1.7% (inactive),3.9% (inactive),101,4% (inactive),113,-0.496,0.153,-1.2,20.3% (inactive),-0.46 (inactive),-2.1e-05 (inactive),0.0067 (inactive),0.00586 (inactive),inactive,14% (inactive),-5.82% (inactive),56.8% (active)
Cc1c(C=NCCOCc2ccccc2)cnn1C,579,0.8% (inactive),-5.6% (inactive),102,-159% (inactive),116,0.444,0.191,0.325,-1.98% (inactive),-0.369 (inactive),-3e-05 (inactive),0.00503 (inactive),0.00645 (inactive),inactive,-6.27% (inactive),11.7% (inactive),12.3% (inactive)
Cc1c(C2Nc3ccccc3NC3=C2C(=O)CC(C)(C)C3)cnn1C (centres undefined),678,34.8% (active),-2% (inactive),115,-16.2% (inactive),101,0.508,-0.847,-0.607,14.7% (inactive),-0.548 (inactive),-2.1e-05 (inactive),0.00605 (inactive),0.00628 (inactive),inactive,14.4% (inactive),35.1% (inactive),99.4% (active)
CCc1cc2c(=O)c(-c3nc4ccccc4[nH]3)coc2cc1OC(=O)N1CCOCC1,666,-4.8% (inactive),-15.2% (inactive),126,-44.8% (inactive),149,0.051,0.477,-0.475,-9.53% (inactive),-0.483 (inactive),-3e-05 (inactive),0.00512 (inactive),0.00565 (inactive),inactive,-11.5% (inactive),-4.36% (inactive),-9.08% (inactive)
Cc1ccc(S(=O)(=O)N2CCN(c3nc(C(C)C)c4c(c3C#N)CC(C)(C)OC4)CC2)cc1,604,-7.5% (inactive),-19.5% (inactive),102,-19.5% (inactive),120,0.934,0.596,-1.08,5.35% (inactive),-0.441 (inactive),-8.5e-05 (inactive),0.00654 (inactive),0.00645 (inactive),inactive; toxic,-7.57% (inactive),-1.31% (inactive),44.4% (inactive)
